Measurements published in PubChem BioAssay (NCATS).
“And” between values parts separate entries of the source, which are not always exact repeats. Equal values may be shown once. Results filed as inconclusive are left out. The source made the active and inactive calls. Unless noted, the call rests on the fitted dose curve; in most records, active means well fitted curve in the direction sought with a large enough effect; inconclusive means small, poorly fitted or top-dose-only effect, or another doubt; inactive means no such curve, though single readings can be large; an effect the other way counts as inactive or inconclusive.

Tested on: not listed separately
Assay: Primary qHTS for small molecule stabilizers of the endoplasmic reticulum resident proteome: Secreted ER Calcium Modulated Protein (SERCaMP) assay (AID 1508630); further: on the % scale 0 is the no-effect control and ±100 the full control effect
Details: SH-SY5Y GLuc-SERCaMP (Gaussia luciferase released on ER calcium loss) secretion, thapsigargin, luminescence; series mostly up to 38.4 µM; activity change, negative = inhibition: at the top concentration
In short: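 The SH-SY5Y reporter protocol was run at 3 concentrations up to 38.3 uM (primary) or 11 concentrations (follow-up): 16 h compound, 100 nM thapsigargin for 4 h, then extracellular luciferase luminescence.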

Compound | activity change, negative = inhibition | Potency
C#C[C@]1(OC(C)=O)CC[C@H]2[C@@H]3CCC4=C/C(=N/O)CC[C@@H]4[C@H]3CC[C@@]21CC | 11.4% (inactive) | –
CCN(CC)CCOc1ccc2c(c1)C(=O)c1cc(OCCN(CC)CC)ccc1-2 | – | inactive
C[C@@]12C(=O)OC(=O)[C@]1(C)C1CCC2O1 | 153% (inactive) | –
CCc1oc2ccccc2c1C(=O)c1cc(I)c(O)c(I)c1 | 3.39% (inactive) | –
Oc1c(Cl)cc(Cl)c(Cl)c1Cc1c(O)c(Cl)cc(Cl)c1Cl | -29.9% (inactive) | –
CC(=O)Nc1ncc([N+](=O)[O-])s1 | -22.7% (inactive) | –
COc1ccc(-c2cc(C(F)F)nn2-c2ccc(S(N)(=O)=O)cc2)cc1F | 28.7% (inactive) | –
CCCCCN=C(N)N/N=C/c1c[nH]c2ccc(OC)cc12 | 313% (inactive) | –
O=C(O)CCC(=O)Nc1ccc(S(=O)(=O)Nc2nccs2)cc1 | -8.1% (inactive) | –
O=C(NCCc1c[nH]c2ccccc12)c1cccnc1 | -24.2% (inactive) | –
CCN(CC)CCOc1ccccc1C(=O)CCc1ccccc1 | -23% (inactive) | –
CCO[C@@H]1O[C@H](C(COCc2ccccc2)OCc2ccccc2)[C@H](OCc2ccccc2)[C@H]1O (stereo not given in full) | -25.6% (inactive) | –
C#C[C@]1(O)CC[C@H]2[C@@H]3[C@H](C)CC4=C(CCC(=O)C4)[C@H]3CC[C@@]21C | -12% (inactive) | –
Nc1nc(Cl)nc2c1ncn2[C@@H]1O[C@H](CO)[C@@H](O)[C@@H]1F | 129% (inactive) | –
CC(C)[C@@H]1CC[C@@H](C)CC1=O | -35.9% (inactive) | –
COc1ccc(C(=O)c2ccccc2O)c(O)c1 | -13.3% (inactive) | –
CCOC(=O)c1ccc(N)cc1 | -13.3% (inactive) | –
CCCCN1C[C@H](O)[C@@H](O)[C@H](O)[C@H]1CO | 5.17% (inactive) | –

Compound | activity change, negative = inhibition | Potency
CCOC(=O)C(C#N)=C(c1ccccc1)c1ccccc1 | 12.4% (inactive) | –
CCCCCCCCCCCCCC[N+](C)(C)Cc1ccccc1 | 15.1% (inactive) | –
O=C(CN1CCN(Cc2ccc3c(c2)OCO3)CC1)N1c2ccccc2Sc2ccccc21 | -24.1% (inactive) | –
CCCCCCCCNC(C)C(O)c1ccc(SC(C)C)cc1 (stereo not given) | 82.1% (inactive) | –
CN(C)CCOC(c1ccc(Cl)cc1)c1ccccn1 (stereo not given) | -21.3% (inactive) | –
COc1ccc2c(c1)c1c3n2CCN(C)C3=NCC1 | -21.9% (inactive) | –
CC(CNC1CCCCC1)OC(=O)c1ccccc1 (stereo not given) | 39% (inactive) | –
CNCCCCOc1ccccc1Cc1ccccc1 | – | inactive
O=c1[nH]c(=O)n([C@H]2C[C@H](O)[C@@H](CO)O2)cc1F | 31.6% (inactive) | –
O=C(N/N=C/c1ccc([N+](=O)[O-])o1)c1ccc(O)cc1 | 32.2% (inactive) | –
C[C@H]1O[C@@H](O[C@H]2CC[C@@]3(C)[C@H](CC[C@@H]4[C@@H]3C[C@@H](O)[C@]3(C)[C@@H](C5=CC(=O)OC5)CC[C@]43O)C2)C[C@H](O)[C@@H]1O[C@H]1C[C@H](O)[C@H](O[C@H]2C[C@H](O)[C@H](O[C@@H]3O[C@H](CO)[C@@H](O)[C@H](O)[C@H]3O)[C@@H](C)O2)[C@@H](C)O1 | 59.9% (inactive) | –
C#C[C@]1(O)CC[C@H]2[C@@H]3CCc4cc(OC)ccc4[C@H]3CC[C@@]21C | -14.5% (inactive) | –
CCC(CC)(CC(=O)Nc1cccc(/C=C/c2nc(C3CCC3)cs2)c1)C(=O)O | – | inactive
C/C=C/C=N/NC(=O)c1ccncc1 | 4.65% (inactive) | –
CCN(CC)CCNc1ccc(CO)c2sc3ccccc3c(=O)c12 | 107% (inactive) | –
COc1ccccc1N1CCN(CCCCNC(=O)c2ccc(-c3ccc(C(C)=O)cc3)cc2)CC1 | – | inactive
N/C(=N\N=C\c1ccc(Cl)cc1)N/N=C/c1ccc(Cl)cc1 | 82.3% (inactive) | –
CC(C)=CCOc1ccc(/C=C/C(=O)c2ccc(OCC=C(C)C)cc2OCC(=O)O)cc1 | 26.3% (inactive) | –

Tested on: not listed separately
Assay: A High-Content qHTS Against Drug Library for the Identification of Small Molecules that Inhibit DYT1 Early Onset Primary Dystonia-Associated Cell Pathology (AID 1645839; calls by dose curve)
Details: HEK293 Flp-In EGFP-delE TorsinA, punctate imaging, 48 h; series mostly up to 46.1 µM; % pathology change, negative = correction: at the top concentration
In short: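 Cells were seeded and left for 24 h, then dosed with compound alongside tetracycline induction of mutant EGFP-TorsinA. They were incubated for 48 h, fixed in 4% paraformaldehyde, permeabilized and imaged for mislocalization (%pathology) and cell count.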

Compound | % pathology change, negative = correction
CC(=O)Nc1ncc([N+](=O)[O-])s1 | -4.54% (inactive)
O=C(O)CCC(=O)Nc1ccc(S(=O)(=O)Nc2nccs2)cc1 | 2.1% (inactive)
O=C(NCCc1c[nH]c2ccccc12)c1cccnc1 | -6.33% (inactive)
C#C[C@]1(O)CC[C@H]2[C@@H]3[C@H](C)CC4=C(CCC(=O)C4)[C@H]3CC[C@@]21C | -22.1% (inactive)
CC(C)[C@@H]1CC[C@@H](C)CC1=O | 10.2% (inactive)
COc1ccc(C(=O)c2ccccc2O)c(O)c1 | -22.2% (inactive)
CCCCN1C[C@H](O)[C@@H](O)[C@H](O)[C@H]1CO | -17.2% (inactive)
COc1ccc2c(c1)c1c3n2CCN(C)C3=NCC1 | 11% (inactive)
CC(CNC1CCCCC1)OC(=O)c1ccccc1 (stereo not given) | 4.79% (inactive)
C/C=C/C=N/NC(=O)c1ccncc1 | 13.2% (inactive)
COc1ccccc1N1CCN(CCCCNC(=O)c2ccc(-c3ccc(C(C)=O)cc3)cc2)CC1 | 0.0315% (inactive)

Target: Cytochrome P450 2D6 (Homo sapiens) (UniProt P10635)
Sequence (P10635 whole entry, looked up): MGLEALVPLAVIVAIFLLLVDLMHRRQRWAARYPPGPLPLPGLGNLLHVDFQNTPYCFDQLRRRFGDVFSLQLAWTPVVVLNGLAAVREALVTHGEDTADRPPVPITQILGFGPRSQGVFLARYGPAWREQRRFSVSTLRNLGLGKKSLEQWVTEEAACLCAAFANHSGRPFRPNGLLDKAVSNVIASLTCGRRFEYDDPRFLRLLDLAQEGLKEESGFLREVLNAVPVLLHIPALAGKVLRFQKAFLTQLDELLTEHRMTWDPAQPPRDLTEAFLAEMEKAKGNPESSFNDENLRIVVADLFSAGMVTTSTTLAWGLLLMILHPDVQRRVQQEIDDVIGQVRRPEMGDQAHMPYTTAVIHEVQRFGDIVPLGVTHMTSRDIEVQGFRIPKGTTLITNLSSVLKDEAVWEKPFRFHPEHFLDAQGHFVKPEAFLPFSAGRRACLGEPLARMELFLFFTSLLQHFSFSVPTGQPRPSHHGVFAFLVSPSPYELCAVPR
Assay: Cytochrome P450 family 2 subfamily D member 6 (CYP2D6) small molecule antagonists: luciferase biochemical (cell-free) qHTS assay (AID 1645840; active means well fitted curve in the direction sought with a large enough effect in the repeat runs; an effect the other way counts as inactive or inconclusive; further: nearly all actives have a fitted effect of over 55% in size; further: potency means the concentration at half of the fitted maximal effect; on activity change, negative = inhibition: on the % scale 0 is the no-effect control and ±100 the full control effect)
Details: P450-Glo CYP2D6 enzyme, luciferin luminescence, 1 h; series mostly up to 57.4 µM; activity change, negative = inhibition: at the top concentration
In short: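 P450-Glo CYP2D6 system: proluciferin substrate converted by enzyme to luciferin, read by luminescence proportional to activity. Enzyme-substrate mix with compound 10 min at room temperature, then NADPH regeneration 1 h before detection reagent.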

Compound | Potency | activity change, negative = inhibition
C#C[C@]1(OC(C)=O)CC[C@H]2[C@@H]3CCC4=C/C(=N/O)CC[C@@H]4[C@H]3CC[C@@]21CC | 2.68 µM (active) | –
CCN(CC)CCOc1ccc2c(c1)C(=O)c1cc(OCCN(CC)CC)ccc1-2 | – | -11% (inactive)
C[C@@]12C(=O)OC(=O)[C@]1(C)C1CCC2O1 | – | -1.74% (inactive)
Oc1c(Cl)cc(Cl)c(Cl)c1Cc1c(O)c(Cl)cc(Cl)c1Cl | 13.8 µM (active) | –
COc1ccc(-c2cc(C(F)F)nn2-c2ccc(S(N)(=O)=O)cc2)cc1F | 5.49 µM (active) | –
CCCCCN=C(N)N/N=C/c1c[nH]c2ccc(OC)cc12 | 0.219 µM (active) | –
CCN(CC)CCOc1ccccc1C(=O)CCc1ccccc1 | 0.11 µM (active) | –
CCO[C@@H]1O[C@H](C(COCc2ccccc2)OCc2ccccc2)[C@H](OCc2ccccc2)[C@H]1O (stereo not given in full) | 11 µM (active) | –
Nc1nc(Cl)nc2c1ncn2[C@@H]1O[C@H](CO)[C@@H](O)[C@@H]1F | inactive | –
CCOC(=O)c1ccc(N)cc1 | – | 0.695% (inactive)
CCOC(=O)C(C#N)=C(c1ccccc1)c1ccccc1 | – | -2.09% (inactive)
CCCCCCCCCCCCCC[N+](C)(C)Cc1ccccc1 | 0.347 µM (active) | –
O=C(CN1CCN(Cc2ccc3c(c2)OCO3)CC1)N1c2ccccc2Sc2ccccc21 | 0.195 µM (active) | –
CCCCCCCCNC(C)C(O)c1ccc(SC(C)C)cc1 (stereo not given) | 1.38 µM (active) and 8.49 µM (active) | –
CN(C)CCOC(c1ccc(Cl)cc1)c1ccccn1 (stereo not given) | 15.5 µM (active) | –
CNCCCCOc1ccccc1Cc1ccccc1 | 0.692 µM (active) | –
O=c1[nH]c(=O)n([C@H]2C[C@H](O)[C@@H](CO)O2)cc1F | – | 11.4% (inactive)
O=C(N/N=C/c1ccc([N+](=O)[O-])o1)c1ccc(O)cc1 | 3.89 µM (active) | –
C[C@H]1O[C@@H](O[C@H]2CC[C@@]3(C)[C@H](CC[C@@H]4[C@@H]3C[C@@H](O)[C@]3(C)[C@@H](C5=CC(=O)OC5)CC[C@]43O)C2)C[C@H](O)[C@@H]1O[C@H]1C[C@H](O)[C@H](O[C@H]2C[C@H](O)[C@H](O[C@@H]3O[C@H](CO)[C@@H](O)[C@H](O)[C@H]3O)[C@@H](C)O2)[C@@H](C)O1 | – | 5.72% (inactive)
C#C[C@]1(O)CC[C@H]2[C@@H]3CCc4cc(OC)ccc4[C@H]3CC[C@@]21C | – | -6.77% (inactive)
CCC(CC)(CC(=O)Nc1cccc(/C=C/c2nc(C3CCC3)cs2)c1)C(=O)O | – | -15.5% (inactive)
CCN(CC)CCNc1ccc(CO)c2sc3ccccc3c(=O)c12 | 4.36 µM (active) | –
N/C(=N\N=C\c1ccc(Cl)cc1)N/N=C/c1ccc(Cl)cc1 | 15.5 µM (active) | –
